Compound activity (PubChem BioAssay)
KDM4E inh: qHTS Assay for Inhibitors of Human Jumonji Domain Containing 2E (JMJD2E); Lysine-specific demethylase 4E (Homo sapiens), B2RXH2; JMJD2E catalytic domain, FDH-coupled NADH fluorescence (FDH is formaldehyde dehydrogenase); Potency, µM (highest dose often 57.1 µM), for the others: top-dose activity change, negative = inhibition, usual class: inhibitors; hit rate 1.6% among 230,000; AID 2147, 2009; active = well fitted inhibition curve with a large enough effect, not every such curve was filed as active; inconclusive = small, poorly fitted or top-dose-only effect, or another doubt; inactive = no such curve, though single readings can be large or run the other way;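 note: potency is the fitted concentration of half-maximal effect; 0% = wells with enzyme and -100% = buffer wells without enzyme; nearly all actives have a fitted effect of over 50% in size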
Target sequence (B2RXH2 1-337 limits assumed): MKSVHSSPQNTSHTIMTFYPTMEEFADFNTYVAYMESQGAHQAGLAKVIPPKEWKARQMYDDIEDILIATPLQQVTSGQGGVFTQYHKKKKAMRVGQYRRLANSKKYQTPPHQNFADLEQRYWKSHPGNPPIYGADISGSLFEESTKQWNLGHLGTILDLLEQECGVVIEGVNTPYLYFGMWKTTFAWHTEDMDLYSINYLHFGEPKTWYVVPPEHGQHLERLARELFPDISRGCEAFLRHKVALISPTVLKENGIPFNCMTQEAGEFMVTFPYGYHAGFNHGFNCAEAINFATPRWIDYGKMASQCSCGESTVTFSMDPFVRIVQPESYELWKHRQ
Six1-Eya2 inh: qHTS Assay for Inhibitors of the Six1/Eya2 Interaction | Homeobox protein SIX1 (Homo sapiens) + Protein phosphatase EYA2 (Homo sapiens), … | AlphaScreen GST-Six1/His-Eya2 binding, biochemical; active compounds read low | activity change, % (test concentration not listed) | hit rate 0.56% among 360,000
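Six1/Eya2 binding was read as AlphaScreen signal after compounds were pinned into GST-Six1 plus His-tagged Eya2 (5X stock 250/500 nM) in pH 8.0 Tris/NaCl/TCEP buffer, beads added, then incubated 1 h, 37 C, dark.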
L3MBTL1 block: qHTS Assay for the Inhibitors of L3MBTL1. AlphaScreen L3MBTL1–H3K9me1 peptide binding. AID 485360, 2010. Lethal(3)malignant brain tumor-like protein 1 (Homo sapiens), Q9Y468. hit rate 0.66% among 230,000. Potency, µM (top dose mostly 57.1 µM), for inactives: top-dose activity, negative = inhibition, actives largely listed as inhibitors; active = well fitted inhibition curve with a large enough effect; inconclusive = small, poorly fitted or top-dose-only effect; inactive = no such curve, though single readings can be large or run the other way; note: potency is the fitted concentration of half-maximal effect; nearly all actives have a fitted effect of over 60% in size
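Read-out is AlphaScreen signal from streptavidin donor and nickel chelate acceptor beads (10 ug/mL final each) bridging L3MBTL1 (50 nM) and biotinylated K9-monomethylated H3(1-15) peptide (75 nM), after 30 min compound exposure at room temperature.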
CtBP-E1A blk: qHTS Assay for Inhibitors of the CtBP/E1A Interaction | AlphaScreen GST-E1A/His-CtBP binding, 1536-well; active compounds read low | AID 651724, 2012 | activity change, % (concentration not given with the values) | hit rate 0.49% among 340,000
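Protein mix (5X: 125 nM each GST-E1A, His-CtBP) was incubated with pinned compound 2 h at 37 deg C in dark, in 50 mM Tris pH 8.0 buffer with 300 mM NaCl. Glutathione donor and nickel acceptor beads followed; AlphaScreen signal read after 1 h.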
The depositor's hits bear a star; ? = inconclusive; . = no result shown. This is one part of a sample in which hits are shown more often than they occur. Cut-off read from the data, not from the text of the source, unless noted: active = activity change below about -65%; inconclusive = mostly about -30% to -63%; inactive = weaker than that. Unless noted, % is set by controls: 0 for no effect and ±100 for the full control effect.

SMILES | KDM4E inh | Six1-Eya2 inh | L3MBTL1 block | CtBP-E1A blk
CCOc1ccc(S(=O)(=O)N2CCOCC2)cc1NC(=O)c1ccccc1F | . | -8 | . | 6
CCN1C(=O)c2ccc(C(=O)Nc3ccc4c(c3)OCO4)cc2C1=O | . | -1 | . | 5
C=CCNc1nc(-c2ccccn2)nnc1-c1ccccc1 | ? | -92* | . | -92*
CCOc1cc(C=NNC(=O)c2cccc(S(=O)(=O)N3CCCC3)c2)ccc1O | . | -66* | 4% | .
Cc1nc(S/C(=C/c2ccc(-c3cc(Cl)ccc3C)o2)C(=O)O)n[nH]1 | 5µM* | -4 | 3% | -6
CNC(=O)NC(=O)COC(=O)c1ccc(-n2c(C)ccc2C)cc1 | 13µM* | -4 | ? | 3
CC(=O)NC(C(=O)O)C(C)(C)SN=O (stereo not drawn) | 6% | . | . | .
O=C(NN1C(=O)/C(=C/c2cc([N+](=O)[O-])ccc2O)SC1=S)c1ccccc1O | . | . | 4.5µM* | .
COc1ccc(C2=Nn3c(nnc3-c3ccccn3)SC2)cc1 | -2% | -67* | ? | ?
C[C@H](CO)N1C[C@H](C)[C@@H](CN(C)C(=O)Nc2ccccc2)Oc2ccc(NC(=O)Nc3ccc4c(c3)OCO4)cc2C1=O | . | ? | -26% | -65*
CN(N=O)C(=O)N[C@H]1C(O)C(O)C(CO)O[C@@H]1O (stereo partly drawn) | 0% | . | . | .
O=C(O)c1cccc(Cn2c(Cl)c(/C=N/NC(=O)c3ccc(O)cc3)sc2=O)c1 | -26% | ? | . | -67*
COc1cccc(/C=N/NC(=O)C(=O)NCc2cccnc2)c1OC | 8% | 4 | -3% | 0
CCOc1ccc(-c2nnc(SCC(=O)NC(C)(C)C)nc2-c2ccc(OCC)c(OC)c2)cc1OC | . | -7 | . | -6
CCOc1cccc(CNc2ccc(O)cc2)c1OCc1ccc(Cl)cc1 | -28% | 1 | ? | ?
Cc1ccc(NCCN(C)C)c2c(=O)c3cc(O)ccc3sc12 | . | ? | . | -68*
COc1cc(OC)cc(C(=O)Oc2c(CN3CCOCC3)cc(Cl)c3cccnc23)c1 | -15% | ? | 25µM* | ?
C[n+]1cccc2cccc([O-])c21 | 16µM* | -13 | 28µM* | .
CCOC(=O)c1oc2cc(O)ccc2c(=O)c1-c1ccccc1OC | 2% | -2 | -3% | 3
Cc1cc(/C=C2/NC(=O)N(Cc3ccccc3F)C2=O)c(C)n1C(C)C | 18µM* | -17 | -10% | 4
S=C(Nc1ccc(Cl)cc1)c1nc2ccccc2[nH]1 | ? | -73* | ? | ?
CCc1ccc(N2CC(C(=O)N/N=C/c3cc([N+](=O)[O-])ccc3O)CC2=O)cc1 (stereo not drawn) | ? | -80* | ? | -88*
O=C(/C=C/c1ccco1)Oc1cccc2cccnc12 | -20% | -79* | -16% | 0
C/C(=N\Nc1ccc(Cl)c(C(=O)O)c1)c1ccc[nH]1 | -10% | -23 | 28µM* | 6
CS(=O)(=O)Nc1cccc(-c2nc(NCCN3CCOCC3)c3ccccc3n2)c1 | 4% | . | . | .
SMILES | KDM4E inh | Six1-Eya2 inh | L3MBTL1 block | CtBP-E1A blk
COc1cccc(/C=N/NC(=O)C(=O)Nc2ccccc2OC(F)(F)C(F)F)c1O | ? | -86* | -1% | -73*
O=C(O)CCCNc1cc(N2CCC3(CC2)OCCO3)c2noc3c2c1C(=O)c1ccccc1-3 | ? | . | 10µM* | .
O=C(N/N=C/c1ccccc1O)C1SCCCS1 | 28µM* | -92* | -25% | -95*
O=C(Oc1ccc(C(=S)N2CCOCC2)cc1)c1cc([N+](=O)[O-])cc([N+](=O)[O-])c1 | . | -2 | . | 11
Cc1ccc(OCC(=O)N/N=C\c2ccc(-c3cccc(C(=O)O)c3)o2)c(C)c1 | 4% | ? | 5.6µM* | -4
COc1ccc(C(=O)NCCCC2CCCC2)cc1OC1CCN(C(C)C)CC1 | . | -1 | . | 3
CCN(CC(=O)Nc1c(F)cccc1F)C(=O)C1CCCN(C(=O)c2ccc(Cl)cc2)C1 (stereo not drawn) | . | 3 | . | 6
O=C(O)C1OC(O)C(O)C(O)C1O (stereo not drawn) | -2% | . | . | .
FC(F)c1nc2ccccc2[nH]1 | -29% | 11 | -29% | -25
COc1ccc(C(=O)OCC(=O)c2c(N)n(C)c(=O)n(C)c2=O)cc1OC | -2% | 2 | . | 0
